Hit rate of the full screen: of about 5,500 compounds, about 2,000 (36%) were called active. Another 18% or so got no clear call; they are omitted. No stated cut-off is given here; in the data, active means normalized growth mostly below about 0.91 (no sharp cut-off); inconclusive means no clear call, values can overlap the other calls; inactive means mostly above about 0.92. This is one part of the list.
Experiment: chemical genetic growth profiling, strain panel (AID 1159580);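 further: tested at 20 µM; growth read once vehicle control cultures reached saturation at 30 °C; 1 = growth at the plate median or of vehicle wells; lower values mean less growth of the strain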
Conditions: growth OD

Measured: normalized growth

CO[C@@H]1C[C@@H](C[C@H]2CC[C@H](C)[C@H]([C@@H](C)C(=O)O)O2)O[C@]2(O[C@](C)([C@H]3CC[C@@](C)(C4O[C@@H](C5O[C@@](O)(CO)[C@H](C)C[C@@H]5C)C[C@@H]4C)O3)C[C@H]2C)[C@@H]1C (stereo partly specified)
inactive: S. cerevisiae deletion strains, locus YAL013W, strain DEP1, active compounds read low 1.03 | S. cerevisiae deletion strains, locus YBR229C, strain ROT2, active compounds read low 1.04 | S. cerevisiae deletion strains, locus YCL029C, strain bik1, active compounds read low 0.955 | S. cerevisiae deletion strains, locus YDL035C, strain GPR1, active compounds read low 1.03 | S. cerevisiae deletion strains, locus YDL074C, strain BRE1, active compounds read low 1.01 | S. cerevisiae deletion strains, locus YDL101C, strain DUN1, active compounds read low 1.01 | S. cerevisiae deletion strains, locus YDL134C, strain PPH21, active compounds read low 1.01 | S. cerevisiae deletion strains, locus YDL185W, strain tfp1, active compounds read low 0.99 | S. cerevisiae deletion strains, locus YDL192W, strain arf1, active compounds read low 0.961 | S. cerevisiae deletion strains, locus YDR101C, strain arx1, active compounds read low 0.977 | S. cerevisiae deletion strains, locus YDR150W, strain NUM1, active compounds read low 1.04 | S. cerevisiae deletion strains, locus YDR162C, strain NBP2, active compounds read low 1.01 | S. cerevisiae deletion strains, locus YDR318W, strain mcm21, active compounds read low 0.966 | S. cerevisiae deletion strains, locus YDR388W, active compounds read low 0.981 | S. cerevisiae deletion strains, locus YDR502C, strain sam2, active compounds read low 0.99 | S. cerevisiae deletion strains, locus YEL061C, strain CIN8, active compounds read low 1.02 | S. cerevisiae deletion strains, locus YER110C, active compounds read low 1.03 | S. cerevisiae deletion strains, locus YER167W, strain BCK2, active compounds read low 1.02 | S. cerevisiae deletion strains, locus YGL078C, strain dbp3, active compounds read low 0.976 | S. cerevisiae deletion strains, locus YGL086W, strain mad1, active compounds read low 0.97 | S. cerevisiae deletion strains, locus YGL248W, strain PDE1, active compounds read low 1.01 | S. cerevisiae deletion strains, locus YGR078C, strain PAC10, active compounds read low 1.02 | S. cerevisiae deletion strains, locus YGR135W, strain pre9, active compounds read low 0.984 | S. cerevisiae deletion strains, locus YGR229C, strain SMI1, active compounds read low 1.02 | S. cerevisiae deletion strains, locus YGR252W, strain gcn5, active compounds read low 1.06 | S. cerevisiae deletion strains, locus YHR030C, strain SLT2, active compounds read low 1.03 | S. cerevisiae deletion strains, locus YHR079C, strain IRE1 (second series), active compounds read low 0.968 | S. cerevisiae deletion strains, locus YHR094C, strain hxt1, active compounds read low 0.992 | S. cerevisiae deletion strains, locus YHR129C, strain ARP1, active compounds read low 1.06 | S. cerevisiae deletion strains, locus YHR200W, strain rpn10, active compounds read low 0.968 | S. cerevisiae deletion strains, locus YIL066C, strain RNR3, active compounds read low 1.01 | S. cerevisiae deletion strains, locus YIL073C, strain SPO22, active compounds read low 0.984 | S. cerevisiae deletion strains, locus YIL125W, strain kgd1, active compounds read low 0.982 | S. cerevisiae deletion strains, locus YIR030C, strain dcg1, active compounds read low 0.982 | S. cerevisiae deletion strains, locus YJL095W, strain BCK1, active compounds read low 0.997 | S. cerevisiae deletion strains, locus YJL134W, strain LCB3, active compounds read low 1.03 | S. cerevisiae deletion strains, locus YJL168C, strain set2, active compounds read low 0.993 | S. cerevisiae deletion strains, locus YJL187C, strain SWE1 (second series), active compounds read low 1.01 | S. cerevisiae deletion strains, locus YJR043C, strain POL32, active compounds read low 1.02 | S. cerevisiae deletion strains, locus YJR075W, strain HOC1, active compounds read low 1 | S. cerevisiae deletion strains, locus YKL009W, strain mrt4, active compounds read low 0.98 | S. cerevisiae deletion strains, locus YKL068W, active compounds read low 1.01 | S. cerevisiae deletion strains, locus YKL085W, strain MDH1 (second series), active compounds read low 0.978 | S. cerevisiae deletion strains, locus YKL085W, strain MDH1, active compounds read low 0.978 | S. cerevisiae deletion strains, locus YKL190W, strain CNB1, active compounds read low 1.02 | S. cerevisiae deletion strains, locus YKR001C, strain vps1, active compounds read low 1.02 | S. cerevisiae deletion strains, locus YLR058C, strain SHM2, active compounds read low 1.02 | S. cerevisiae deletion strains, locus YLR102C, strain apc9, active compounds read low 0.997 | S. cerevisiae deletion strains, locus YLR268W, strain sec22, active compounds read low 0.929 | S. cerevisiae deletion strains, locus YLR330W, strain CHS5, active compounds read low 1.04 | S. cerevisiae deletion strains, locus YLR342W, strain FKS1 (second series), active compounds read low 1.03 | S. cerevisiae deletion strains, locus YLR371W, strain rom2, active compounds read low 0.999 | S. cerevisiae deletion strains, locus YLR418C, strain cdc73, active compounds read low 1.02 | S. cerevisiae deletion strains, locus YML016C, strain PPZ1, active compounds read low 1.03 | S. cerevisiae deletion strains, locus YML032C, strain rad52, active compounds read low 0.986 | S. cerevisiae deletion strains, locus YML124C, strain tub3, active compounds read low 0.983 | S. cerevisiae deletion strains, locus YMR078C, strain ctf18, active compounds read low 1.03 | S. cerevisiae deletion strains, locus YMR223W, strain ubp8, active compounds read low 0.994 | S. cerevisiae deletion strains, locus YMR263W, strain SAP30, active compounds read low 1.01 | S. cerevisiae deletion strains, locus YMR307W, strain GAS1, active compounds read low 1.17 | S. cerevisiae deletion strains, locus YNL067W, strain RPL9B, active compounds read low 1.01 | S. cerevisiae deletion strains, locus YNL128W, strain TEP1, active compounds read low 1.04 | S. cerevisiae deletion strains, locus YNL153C, strain GIM3, active compounds read low 0.999 | S. cerevisiae deletion strains, locus YNL233W, strain BNI4, active compounds read low 0.996 | S. cerevisiae deletion strains, locus YNL250W, strain rad50, active compounds read low 0.966 | S. cerevisiae deletion strains, locus YNL271C, strain bni1, active compounds read low 1.01 | S. cerevisiae deletion strains, locus YNL298W, strain CLA4, active compounds read low 0.989 | S. cerevisiae deletion strains, locus YNL307C, strain MCK1, active compounds read low 1.01 | S. cerevisiae deletion strains, locus YNL322C, strain KRE1, active compounds read low 1.02 | S. cerevisiae deletion strains, locus YNR052C, strain pop2, active compounds read low 0.976 | S. cerevisiae deletion strains, locus YOL006C, strain TOP1, active compounds read low 0.814 | S. cerevisiae deletion strains, locus YOL012C, strain htz1 1.61 | S. cerevisiae deletion strains, locus YOL147C, strain pex11, active compounds read low 0.989 | S. cerevisiae deletion strains, locus YOR061W, strain CKA2, active compounds read low 1.02 | S. cerevisiae deletion strains, locus YOR069W, strain VPS5, active compounds read low 1.03 | S. cerevisiae deletion strains, locus YOR136W, strain idh2, active compounds read low 0.976 | S. cerevisiae deletion strains, locus YOR144C, strain elg1, active compounds read low 0.988 | S. cerevisiae deletion strains, locus YOR184W, strain ser1, active compounds read low 0.975 | S. cerevisiae deletion strains, locus YOR316C, strain cot1, active compounds read low 0.99 | S. cerevisiae deletion strains, locus YPL055C, strain LGE1, active compounds read low 1.03 | S. cerevisiae deletion strains, locus YPL241C, strain CIN2, active compounds read low 1.04 | S. cerevisiae deletion strains, locus YPR119W, strain clb2, active compounds read low 0.99 | S. cerevisiae deletion strains, locus YPR141C, strain kar3, active compounds read low 0.986 | S. cerevisiae deletion strains, locus YPR163C, strain tif3, active compounds read low 1.01 | S. cerevisiae deletion strains, locus YPR167C, strain met16, active compounds read low 0.977 | S. cerevisiae deletion strains, strain wtn01, active compounds read low 0.969 | S. cerevisiae strains, strain wild type, active compounds read low 1
active: S. cerevisiae deletion strains, locus YBR021W, strain FUR4, active compounds read low 1.19 [resistant] | S. cerevisiae deletion strains, locus YER155C, strain BEM2, active compounds read low 1.08 [resistant] | S. cerevisiae deletion strains, locus YLR039C, strain RIC1, active compounds read low 1.35 [resistant] | S. cerevisiae deletion strains, locus YLR262C, strain YPT6, active compounds read low 1.45 [resistant]

— PubChem BioAssay AID1159580 (chemical genetic matrix, 2015)
